Measurements reported in PubChem BioAssay AID1159580 (chemical genetic matrix, 2015).
“And” between values parts separate entries of the source, which are not always exact repeats. Identical values can stand only once. About 2,000 (36%) of roughly 5,500 compounds were called active. Roughly 18% stayed inconclusive and do not appear here. Cut-off read from the data, not from the text of the source: active = normalized growth mostly below about 0.91 (no sharp cut-off); inconclusive = no clear call, values can overlap the other calls; inactive = mostly above about 0.92. The list shows a part of the results.

Test: chemical genetic growth profiling, strain panel (AID 1159580);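 note: tested at 20 µM; growth read once vehicle control cultures reached saturation at 30 °C; 1 = growth at the plate median or of vehicle wells; lower values mean less growth of the strain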
Settings: S. cerevisiae deletion strains, growth OD

Measured: normalized growth

CC(=O)O[C@H]1C[C@@H](OC(C)=O)C(C)(C)C2C[C@@H](OC(C)=O)[C@]3(C)C(CC[C@@]4(C)[C@H](c5ccoc5)OC(=O)[C@H]5O[C@]543)[C@]21C (some centres not stated)
inactive: locus YAL021C, strain ccr4, hits give low values 0.993 | locus YAL026C, strain drs2, hits give low values 0.984 | locus YAL030W, strain snc1, hits give low values 0.993 | locus YBL061C, strain skt5, hits give low values 0.993 | locus YBR009C, strain hhf1, hits give low values 1.02 | locus YBR021W, strain FUR4, hits give low values 0.969 | locus YBR023C, strain chs3, hits give low values 0.996 | locus YBR171W, strain sec66, hits give low values 0.991 | locus YBR229C, strain ROT2, hits give low values 0.992 | locus YBR231C, strain swc5, hits give low values 1.01 | locus YBR279W, strain paf1, hits give low values 1 | locus YCL011C, strain gbp2, hits give low values 1 | locus YCL016C, strain dcc1, hits give low values 0.992 | locus YCL029C, strain bik1, hits give low values 1.01 | locus YCL061C, strain MRC1, hits give low values 1 | locus YCL069W, strain vba3, hits give low values 0.999 | locus YCR088W, strain abp1, hits give low values 1 | locus YDL005C, strain med2, hits give low values 0.993 | locus YDL035C, strain GPR1, hits give low values 1.02 | locus YDL040C, strain nat1, hits give low values 0.999 | locus YDL074C, strain BRE1, hits give low values 1.01 | locus YDL101C, strain DUN1, hits give low values 0.991 | locus YDL134C, strain PPH21, hits give low values 0.994 | locus YDL185W, strain tfp1, hits give low values 1 | locus YDL192W, strain arf1, hits give low values 1.01 | locus YDR001C, strain nth1, hits give low values 0.976 | locus YDR069C, strain doa4, hits give low values 0.975 | locus YDR101C, strain arx1, hits give low values 1.02 | locus YDR137W, strain rgp1, hits give low values 0.963 | locus YDR159W, strain sac3, hits give low values 0.96 | locus YDR162C, strain NBP2, hits give low values 1.02 | locus YDR195W, strain ref2 0.954 | locus YDR297W, strain sur2, hits give low values 0.998 | locus YDR318W, strain mcm21, hits give low values 1.01 | locus YDR334W, strain swr1, hits give low values 0.971 | locus YDR335W, strain msn5, hits give low values 0.993 | locus YDR388W, hits give low values 0.999 | locus YDR392W, strain spt3, hits give low values 0.989 | locus YDR502C, strain sam2, hits give low values 0.998 | locus YEL003W, strain gim4, hits give low values 0.988 | locus YEL037C, strain rad23, hits give low values 0.994 | locus YEL061C, strain CIN8 (second series), hits give low values 0.991 | locus YEL061C, strain CIN8, hits give low values 1.02 | locus YER015W, strain faa2, hits give low values 1 | locus YER016W, strain bim1, hits give low values 0.993 | locus YER110C, hits give low values 1 | locus YER111C, strain swi4, hits give low values 0.988 | locus YER155C, strain BEM2 (second series), hits give low values 0.996 | locus YER155C, strain BEM2, hits give low values 1 | locus YER167W, strain BCK2, hits give low values 0.998 | locus YFR010W, strain ubp6, hits give low values 0.973 | locus YGL078C, strain dbp3, hits give low values 0.997 | locus YGL086W, strain mad1, hits give low values 1.02 | locus YGL167C, strain pmr1, hits give low values 0.987 | locus YGL173C, strain kem1, hits give low values 0.999 | locus YGL227W, strain vid30, hits give low values 1.01 | locus YGL240W, strain doc1, hits give low values 0.999 | locus YGL248W, strain PDE1, hits give low values 0.99 | locus YGL253W, strain hxk2, hits give low values 0.995 | locus YGR078C, strain PAC10, hits give low values 0.991 | locus YGR135W, strain pre9, hits give low values 0.979 | locus YGR252W, strain gcn5, hits give low values 0.966 | locus YHR013C, strain ard1, hits give low values 0.987 | locus YHR027C, strain rpn1, hits give low values 0.968 | locus YHR030C, strain SLT2, hits give low values 0.978 | locus YHR079C, strain IRE1 (second series), hits give low values 0.989 | locus YHR079C, strain IRE1, hits give low values 0.984 | locus YHR094C, strain hxt1, hits give low values 1.01 | locus YHR129C, strain ARP1, hits give low values 1.02 | locus YHR142W, strain chs7, hits give low values 1 | locus YHR200W, strain rpn10, hits give low values 0.995 | locus YIL066C, strain RNR3, hits give low values 1.01 | locus YIL073C, strain SPO22, hits give low values 0.989 | locus YIL125W, strain kgd1, hits give low values 0.996 | locus YIR030C, strain dcg1, hits give low values 1 | locus YJL092W, strain hpr5, hits give low values 1.01 | locus YJL095W, strain BCK1 (second series), hits give low values 0.995 | locus YJL095W, strain BCK1, hits give low values 1.02 and 0.984 | locus YJL115W, strain asf1, hits give low values 0.974 | locus YJL129C, strain trk1, hits give low values 0.979 | locus YJL134W, strain LCB3, hits give low values 1.02 | locus YJL154C, strain vps35, hits give low values 0.98 | locus YJL164C, strain tpk1, hits give low values 0.997 | locus YJL166W, strain qcr8, hits give low values 1.03 | locus YJL168C, strain set2, hits give low values 0.999 | locus YJL187C, strain SWE1 (second series), hits give low values 0.989 | locus YJL187C, strain SWE1, hits give low values 0.999 | locus YJR043C, strain POL32, hits give low values 1.02 | locus YJR066W, strain TOR1, hits give low values 0.932 | locus YKL009W, strain mrt4, hits give low values 1 | locus YKL068W, hits give low values 1.01 | locus YKL160W, strain elf1, hits give low values 1 | locus YKL190W, strain CNB1, hits give low values 1.01 | locus YKR001C, strain vps1, hits give low values 1 | locus YKR026C, strain gcn3, hits give low values 0.995 | locus YKR091W, strain srl3, hits give low values 0.989 | locus YLL001W, strain dnm1, hits give low values 0.988 | locus YLL026W, hits give low values 0.997 | locus YLL041C, strain sdh2, hits give low values 0.987 | locus YLR027C, strain aat2, hits give low values 1.01 | locus YLR039C, strain RIC1, hits give low values 0.981 | locus YLR058C, strain SHM2, hits give low values 1.01 | locus YLR102C, strain apc9, hits give low values 0.999 | locus YLR113W, strain HOG1, hits give low values 1.03 | locus YLR221C, strain rsa3, hits give low values 0.995 | locus YLR258W, strain gsy2, hits give low values 0.998 | locus YLR262C, strain YPT6 (second series), hits give low values 0.969 | locus YLR262C, strain YPT6, hits give low values 0.974 | locus YLR268W, strain sec22, hits give low values 1 | locus YLR320W, strain mms22, hits give low values 1.02 | locus YLR330W, strain CHS5, hits give low values 1.01 | locus YLR342W, strain FKS1, hits give low values 1 | locus YLR357W, strain rsc2, hits give low values 0.997 | locus YLR370C, strain arc18, hits give low values 0.995 | locus YLR371W, strain rom2, hits give low values 1 | locus YLR384C, strain iki3, hits give low values 1.01 | locus YLR418C, strain cdc73, hits give low values 0.996 | locus YML016C, strain PPZ1, hits give low values 1.01 | locus YML032C, strain rad52, hits give low values 1 | locus YML120C, strain ndi1, hits give low values 0.995 | locus YML124C, strain tub3, hits give low values 1 | locus YMR058W, strain fet3, hits give low values 0.985 | locus YMR078C, strain ctf18, hits give low values 0.989 | locus YMR125W, strain sto1, hits give low values 0.983 | locus YMR129W, hits give low values 0.994 | locus YMR205C, strain PFK2, hits give low values 0.988 | locus YMR223W, strain ubp8, hits give low values 0.996 | locus YMR231W, strain pep5, hits give low values 0.981 | locus YMR307W, strain GAS1, hits give low values 0.895 | locus YNL067W, strain RPL9B, hits give low values 1.01 | locus YNL071W, strain lat1, hits give low values 0.992 | locus YNL128W, strain TEP1, hits give low values 1.02 | locus YNL153C, strain GIM3, hits give low values 1.02 | locus YNL183C, strain NPR1, hits give low values 0.93 | locus YNL209W, strain ssb2, hits give low values 0.995 | locus YNL233W, strain BNI4, hits give low values 0.974 | locus YNL248C, strain rpa49, hits give low values 0.971 | locus YNL250W, strain rad50, hits give low values 0.98 | locus YNL271C, strain bni1, hits give low values 1 | locus YNL298W, strain CLA4, hits give low values 1.01 | locus YNL307C, strain MCK1, hits give low values 0.986 | locus YNL322C, strain KRE1 (second series), hits give low values 0.999 | locus YNR049C, strain mso1, hits give low values 0.991 | locus YNR052C, strain pop2, hits give low values 0.996 | locus YOL012C, strain htz1 1 | locus YOL147C, strain pex11, hits give low values 0.999 | locus YOR001W, strain rrp6, hits give low values 0.979 | locus YOR061W, strain CKA2, hits give low values 0.997 | locus YOR069W, strain VPS5, hits give low values 0.991 | locus YOR070C, strain gyp1, hits give low values 0.986 | locus YOR080W, strain dia2, hits give low values 0.997 | locus YOR083W, strain WHI5, hits give low values 1 | locus YOR106W, strain vam3, hits give low values 0.983 | locus YOR136W, strain idh2, hits give low values 0.996 | locus YOR144C, strain elg1, hits give low values 1 | locus YOR184W, strain ser1, hits give low values 1 | locus YOR231W, strain MKK1, hits give low values 0.987 | locus YOR265W, strain rbl2, hits give low values 0.989 | locus YOR270C, strain vph1, hits give low values 0.858 | locus YOR290C, strain snf2, hits give low values 0.994 | locus YOR316C, strain cot1, hits give low values 0.999 | locus YPL051W, strain arl3, hits give low values 1 | locus YPL055C, strain LGE1, hits give low values 1.02 | locus YPL078C, strain atp4, hits give low values 1.01 | locus YPL106C, strain sse1, hits give low values 1.05 | locus YPL240C, strain hsp82, hits give low values 0.994 | locus YPL256C, strain CLN2, hits give low values 0.989 | locus YPR119W, strain clb2, hits give low values 1.01 | locus YPR141C, strain kar3, hits give low values 0.996 | locus YPR163C, strain tif3, hits give low values 1 | locus YPR167C, strain met16, hits give low values 1 | strain wtn01, hits give low values 1
